# Results published in PubChem BioAssay.
# Active and inactive are the calls of the source.
# Key:
# [1] = binders of probe aFSTL3 on microarray, primary screen, stem cell growth factor project, biochemical, small-molecule microarray, fluorescence 635/667 (AID 1064); conditions: higher = more signal;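 also: measures binding of the biotinylated anti-FSTL3 antibody to printed compounds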
# [2] = binders from COS7 lysate, DM2A8 probe, primary screen, torsin A project, cell lysate, small-molecule microarray, fluorescence 635/667 (AID 1065); conditions: higher = more signal, COS7 lysate expressing mutant human TOR1A
# [3] = binders of probe aFGF2 on microarray, primary screen, stem cell growth factor project, biochemical, small-molecule microarray, fluorescence 635/667 (AID 1067); conditions: higher = more signal;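 also: measures binding of biotinylated aFGF2 protein to printed compounds on slides; z-score merges feature fluorescence and signal-to-noise across triplicate slides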
# [4] = binders of probe aFGF10 on microarray, primary screen, stem cell growth factor project, biochemical, small-molecule microarray, fluorescence 635/667 (AID 1071); conditions: higher = more signal;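 also: score merges 667 nm spot intensity and signal to noise from triplicate slides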
# [5] = target: Neurogenic locus notch homolog protein 2 (Homo sapiens) (UniProt Q04721); assay: Notch2 binders on small-molecule microarrays, primary screen, biochemical, small-molecule microarray, 635 nm fluorescence, stem cell growth factors (AID 1073); conditions: Notch2 binding, higher = more signal
# Chain of Neurogenic locus notch homolog protein 2 (Homo sapiens) (Q04721 whole entry, looked up, canonical isoform): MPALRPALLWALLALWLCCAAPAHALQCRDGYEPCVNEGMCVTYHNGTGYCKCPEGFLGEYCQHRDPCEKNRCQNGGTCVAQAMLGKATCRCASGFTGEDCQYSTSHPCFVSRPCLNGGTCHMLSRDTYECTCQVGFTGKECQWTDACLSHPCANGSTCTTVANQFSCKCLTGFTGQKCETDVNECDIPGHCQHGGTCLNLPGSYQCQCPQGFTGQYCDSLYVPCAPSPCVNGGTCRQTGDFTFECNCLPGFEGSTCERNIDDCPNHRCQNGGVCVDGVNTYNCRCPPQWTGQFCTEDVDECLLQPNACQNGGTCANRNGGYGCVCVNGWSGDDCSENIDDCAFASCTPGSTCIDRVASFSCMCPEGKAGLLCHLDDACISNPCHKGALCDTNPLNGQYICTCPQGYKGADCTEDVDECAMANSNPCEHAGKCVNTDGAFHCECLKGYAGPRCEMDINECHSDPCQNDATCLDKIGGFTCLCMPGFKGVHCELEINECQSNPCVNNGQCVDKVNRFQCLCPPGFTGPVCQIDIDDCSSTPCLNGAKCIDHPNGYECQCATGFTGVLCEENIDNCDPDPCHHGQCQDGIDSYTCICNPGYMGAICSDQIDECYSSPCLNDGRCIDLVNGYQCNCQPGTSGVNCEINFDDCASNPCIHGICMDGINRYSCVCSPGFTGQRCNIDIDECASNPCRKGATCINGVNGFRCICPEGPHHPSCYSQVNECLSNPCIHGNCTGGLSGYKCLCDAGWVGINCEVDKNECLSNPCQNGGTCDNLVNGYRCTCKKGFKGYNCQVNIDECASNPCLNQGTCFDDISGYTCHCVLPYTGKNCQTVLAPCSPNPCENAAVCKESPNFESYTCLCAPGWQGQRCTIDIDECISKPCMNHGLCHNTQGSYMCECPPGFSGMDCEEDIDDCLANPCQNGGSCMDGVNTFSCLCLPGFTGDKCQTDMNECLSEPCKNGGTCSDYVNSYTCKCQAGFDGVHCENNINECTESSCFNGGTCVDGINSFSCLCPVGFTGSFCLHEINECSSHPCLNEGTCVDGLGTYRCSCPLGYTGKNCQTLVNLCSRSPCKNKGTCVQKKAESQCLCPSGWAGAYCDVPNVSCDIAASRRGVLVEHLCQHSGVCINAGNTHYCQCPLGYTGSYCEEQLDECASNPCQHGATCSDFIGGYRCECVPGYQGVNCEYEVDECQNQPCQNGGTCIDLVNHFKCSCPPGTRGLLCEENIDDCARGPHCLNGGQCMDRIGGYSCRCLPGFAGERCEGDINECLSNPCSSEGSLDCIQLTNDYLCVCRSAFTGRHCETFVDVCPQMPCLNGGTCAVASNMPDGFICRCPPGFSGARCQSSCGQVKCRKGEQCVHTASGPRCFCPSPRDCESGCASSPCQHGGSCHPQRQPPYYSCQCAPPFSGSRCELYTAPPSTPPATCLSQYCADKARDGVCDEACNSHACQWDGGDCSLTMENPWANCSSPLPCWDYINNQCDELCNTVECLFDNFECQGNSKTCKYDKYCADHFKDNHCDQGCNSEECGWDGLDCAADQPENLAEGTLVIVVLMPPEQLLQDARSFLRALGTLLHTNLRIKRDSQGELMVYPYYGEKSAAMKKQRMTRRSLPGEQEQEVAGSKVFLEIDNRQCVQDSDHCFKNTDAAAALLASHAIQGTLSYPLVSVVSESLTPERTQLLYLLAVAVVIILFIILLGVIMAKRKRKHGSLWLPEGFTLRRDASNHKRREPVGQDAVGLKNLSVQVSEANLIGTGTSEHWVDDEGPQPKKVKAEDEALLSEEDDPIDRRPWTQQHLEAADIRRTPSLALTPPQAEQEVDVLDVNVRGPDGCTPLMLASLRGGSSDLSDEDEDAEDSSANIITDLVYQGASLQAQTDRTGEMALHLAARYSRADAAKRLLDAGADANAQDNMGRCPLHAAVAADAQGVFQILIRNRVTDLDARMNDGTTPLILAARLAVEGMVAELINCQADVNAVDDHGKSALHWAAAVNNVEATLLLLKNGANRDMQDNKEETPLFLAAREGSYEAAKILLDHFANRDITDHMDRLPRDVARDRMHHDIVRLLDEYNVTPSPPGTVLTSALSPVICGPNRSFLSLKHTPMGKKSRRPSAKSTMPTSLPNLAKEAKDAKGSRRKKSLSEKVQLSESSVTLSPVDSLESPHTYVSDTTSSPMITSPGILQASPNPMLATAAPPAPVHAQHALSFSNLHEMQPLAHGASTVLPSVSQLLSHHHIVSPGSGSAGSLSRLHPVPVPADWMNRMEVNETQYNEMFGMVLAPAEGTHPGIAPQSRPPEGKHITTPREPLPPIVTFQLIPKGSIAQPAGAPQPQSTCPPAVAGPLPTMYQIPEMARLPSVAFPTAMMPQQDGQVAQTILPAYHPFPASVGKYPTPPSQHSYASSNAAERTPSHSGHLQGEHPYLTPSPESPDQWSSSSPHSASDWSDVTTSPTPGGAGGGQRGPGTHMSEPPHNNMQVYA
# [6] = target: Pro-neuregulin-1, membrane-bound isoform (Homo sapiens) (UniProt Q02297); assay: NRG1 binders on small-molecule microarrays, primary screen, psychiatric disease protein project, biochemical, small-molecule microarray, fluorescence 635/667 (AID 1075); conditions: NRG1 binding, 635 nm fluorescence, higher = more signal;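 also: score combines 667 nm spot fluorescence with signal to noise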
# Chain of Pro-neuregulin-1, membrane-bound isoform (Homo sapiens) (Q02297 whole entry, looked up, the tested form may be a part, canonical isoform): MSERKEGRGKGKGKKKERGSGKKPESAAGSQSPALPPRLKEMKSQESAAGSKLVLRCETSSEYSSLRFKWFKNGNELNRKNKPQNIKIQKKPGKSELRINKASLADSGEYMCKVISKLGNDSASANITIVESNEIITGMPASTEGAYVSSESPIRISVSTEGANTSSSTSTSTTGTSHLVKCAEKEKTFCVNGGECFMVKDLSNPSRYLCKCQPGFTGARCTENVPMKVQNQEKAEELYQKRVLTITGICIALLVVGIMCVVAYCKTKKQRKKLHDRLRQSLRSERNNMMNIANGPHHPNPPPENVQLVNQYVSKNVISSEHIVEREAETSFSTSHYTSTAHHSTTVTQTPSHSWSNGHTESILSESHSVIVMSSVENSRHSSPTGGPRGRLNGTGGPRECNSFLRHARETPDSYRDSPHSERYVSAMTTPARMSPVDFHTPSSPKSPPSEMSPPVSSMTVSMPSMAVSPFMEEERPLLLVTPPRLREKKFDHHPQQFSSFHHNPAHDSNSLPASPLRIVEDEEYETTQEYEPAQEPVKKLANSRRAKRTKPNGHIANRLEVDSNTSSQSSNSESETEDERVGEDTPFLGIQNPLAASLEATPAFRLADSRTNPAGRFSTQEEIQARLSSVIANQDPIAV
# [7] = system: Neuregulin-1 EGF-like domain; assay: binders of neuregulin-1 EGF-like domain, primary screen, biochemical, small-molecule microarray, 635 nm fluorescence (AID 1081); conditions: small-molecule microarray binding, higher = more signal;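 also: binding of the protein to compounds printed on small-molecule microarray slides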
# [8] = FRG1 promoter luciferase signal modulators, primary screen, FRG1 inhibition for FSHD, cell-based, C2C12 myotubes, firefly/Renilla luciferase, luminescence (AID 1084); conditions: higher = more signal, called active from +8 up or from −8 down
# [9] = binders of probe aFST on microarray, primary screen, stem cell growth factor project, biochemical, small-molecule microarray, fluorescence 635/667 (AID 1086); conditions: higher = more signal;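 also: score merges 667 nm fluorescence with signal-to-noise of each printed compound spot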
# [10] = binders of probe aHhip on microarray, primary screen, stem cell growth factor project, biochemical, small-molecule microarray, fluorescence 635/667 (AID 1087); conditions: higher = more signal;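 also: score merges spot fluorescence at 667nm with spot signal to noise ratio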
# [11] = system: PRMT1 (protein arginine N-methyltransferase 1); assay: PRMT1 binders on small-molecule microarrays, primary screen, biochemical, small-molecule microarray, 635 nm fluorescence (AID 1088); conditions: small-molecule microarray binding, higher = more signal;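 also: binding of Prmt1 protein to compounds spotted on small-molecule microarray slides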
# [12] = yeast growth modulation, basal conditions, primary screen, YJM789 clinical isolate, OD600, 24 h (AID 1089);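 also: growth of clinical yeast isolate S. cerevisiae YJM 789 seeded 1000 cells per well; test concentration not given here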; conditions: S. cerevisiae YJM789 growth, higher = more signal, called active from +8 up or from −8 down
# [13] = fission yeast growth modulation, primary screen, strain 972, OD600, 24 h, no modulator (AID 1090);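 also: basal condition with compound alone and no growth modifier present; test concentration not given here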; conditions: S. pombe 972 growth, higher = more signal, called active from +8 up or from −8 down
# [14] = S. cerevisiae growth modulation with rapamycin, primary screen, strain BY4716, OD600, 96 h (AID 1091); conditions: higher = more signal, called active from +8 up or from −8 down; also: test concentration not given here
# [15] = target: Torsin-1A-interacting protein 2 (Homo sapiens) (UniProt Q8NFQ8); assay: LULL1 binders on small-molecule microarray, primary screen, cell lysate, human LULL1 lysate, 635/667 nm fluorescence (AID 1092); conditions: hLULL1 lysate binding, 635 nm fluorescence, higher = more signal;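 also: probe is lysate of COS7 cells overexpressing human LULL1; score merges per-feature 667 nm fluorescence with signal-to-noise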
# Chain of Torsin-1A-interacting protein 2 (Homo sapiens) (Q8NFQ8 whole entry, looked up): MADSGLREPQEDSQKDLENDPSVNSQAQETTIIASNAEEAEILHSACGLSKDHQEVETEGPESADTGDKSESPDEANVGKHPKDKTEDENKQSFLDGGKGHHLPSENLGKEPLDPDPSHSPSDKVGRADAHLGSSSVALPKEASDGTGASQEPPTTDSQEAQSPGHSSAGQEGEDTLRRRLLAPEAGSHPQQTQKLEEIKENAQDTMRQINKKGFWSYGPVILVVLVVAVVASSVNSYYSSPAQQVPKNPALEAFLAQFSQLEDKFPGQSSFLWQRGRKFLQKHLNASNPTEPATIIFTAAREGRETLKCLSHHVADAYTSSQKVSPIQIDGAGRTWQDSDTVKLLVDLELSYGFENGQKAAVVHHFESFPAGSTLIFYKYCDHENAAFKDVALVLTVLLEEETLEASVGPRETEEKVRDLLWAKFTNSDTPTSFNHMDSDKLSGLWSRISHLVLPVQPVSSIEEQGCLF
# [16] = E. coli growth modulation, two-sided OD650, primary screen, E. coli filamentation project, strain DRC41, 24 h (AID 1093); conditions: OD650, 24 h, higher = more signal, called active from +8 up or from −8 down;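 also: MC1000 strain lacking acrAB efflux and sulA so SOS filamentation is blocked; test concentration not given here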
# [17] = small-molecule microarray binders of probe aLefty2, primary screen, biochemical, biotinylated probe, 635/667 nm fluorescence (AID 1094); conditions: higher = more signal;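 also: score merges spot fluorescence near 667 nm with spot signal-to-noise ratio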
# [18] = system: Noggin (protein binding on small-molecule microarray); assay: Noggin binders on small-molecule microarray, primary screen, biochemical, 635/667 nm fluorescence (AID 1095); conditions: 635 nm fluorescence, higher = more signal;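 also: score merges 667 nm feature fluorescence with signal to noise over triplicate slides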
# [19] = target: Neurogenic locus notch homolog protein 3 (Homo sapiens) (UniProt Q9UM47); assay: NOTCH3 binders on small-molecule microarray, primary screen, biochemical, 635/667 nm fluorescence (AID 1096); conditions: NOTCH3 binding, 635 nm fluorescence, higher = more signal
# [20] = small-molecule microarray binders of probe aEGFR, primary screen, biochemical, biotinylated probe, 635/667 nm fluorescence (AID 1097); conditions: higher = more signal;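 also: probe is a biotinylated anti-EGFR antibody binding compounds printed on slides; score combines fluorescence near 667 nm and signal to noise of each spot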
smiles,measurement,setting,value
COc1ccc(C(O)C2C=CC3C(=O)N(Cc4ccccc4)C(=O)C3N2n2cnnc2)c2ccccc12 (stereo not given),composite z-score,[1],0.487
same,composite z-score,[2],1.07
same,composite z-score,[3],-0.0876
same,composite z-score,[4],-0.522
same,composite z-score,[5],-0.782
same,composite z-score,[6],1.81
same,composite z-score,[7],1.32
same,z-score,[8],0.422 (inactive)
same,composite z-score,[9],0.623
same,composite z-score,[10],-0.162
same,composite z-score,[11],1.17
same,z-score,[12],-0.346 (inactive)
same,z-score,[13],0.0768 (inactive)
same,z-score,[14],-0.282 (inactive)
same,composite z-score,[15],2.81
same,z-score,[16],-0.671 (inactive)
same,composite z-score,[17],-0.238
same,composite z-score,[18],-0.641
same,composite z-score,[19],0.556
same,composite z-score,[20],-0.175
C=CCNC(=O)[C@@H]1[C@H]2C(=O)O[C@H](c3ccccc3)[C@H](c3ccccc3)N2[C@H](c2ccc(OCCO)cc2)[C@@]12C(=O)N(C(=O)OCCOC)c1ccc(C#CC3=CCCCC3)cc12,composite z-score,[1],0.0698
same,composite z-score,[2],0.937
same,composite z-score,[3],0.0524
same,composite z-score,[4],0.59
same,composite z-score,[5],1.35
same,composite z-score,[6],1.33
same,composite z-score,[7],1.17
same,z-score,[8],0.223 (inactive)
same,composite z-score,[9],0.622
same,composite z-score,[10],0.21
same,composite z-score,[11],1.55
same,z-score,[12],1.27 (inactive)
same,z-score,[13],1.14 (inactive)
same,z-score,[14],3.61 (inactive)
same,composite z-score,[15],2.83
same,z-score,[16],-0.741 (inactive)
same,composite z-score,[17],-0.0373
same,composite z-score,[18],0.978
same,composite z-score,[19],1.14
same,composite z-score,[20],0.0209
C=C(CCCC)/C(=C/C[C@@H](OC(=O)c1ccncc1)c1cccc(OCCO)c1)c1cnc2ccccc2c1,composite z-score,[1],0.186
same,composite z-score,[2],0.935
same,composite z-score,[3],0.049
same,composite z-score,[4],1.03
same,composite z-score,[5],1.3
same,composite z-score,[6],0.972
same,composite z-score,[7],1.13
same,z-score,[8],2.51 (inactive)
same,composite z-score,[9],0.0095
same,composite z-score,[10],0.443
same,composite z-score,[11],1.57
same,z-score,[12],-2.12 (inactive)
same,z-score,[13],-1.98 (inactive)
same,z-score,[14],1.53 (inactive)
same,composite z-score,[15],1.52
same,z-score,[16],0.657 (inactive)
same,composite z-score,[17],0.0113
same,composite z-score,[18],1.55
same,composite z-score,[19],1.06
same,composite z-score,[20],0.0617
CC(CO)N1C(=O)[C@@H]2C3C(=O)OCCC/C=C\[C@H]3OC23C=CCN(Cn2nnc4ccccc42)C(=O)[C@@H]13 (stereo not given in full),composite z-score,[1],-0.185
same,composite z-score,[2],-0.469
same,composite z-score,[3],-0.107
same,composite z-score,[4],0.285
same,composite z-score,[5],-0.722
same,composite z-score,[6],1.7
same,composite z-score,[7],1.34
same,z-score,[8],-1.11 (inactive)
same,composite z-score,[9],-0.161
same,composite z-score,[10],0.21
same,composite z-score,[11],-1.18
same,z-score,[12],0.216 (inactive)
same,z-score,[13],-0.152 (inactive)
same,z-score,[14],-0.637 (inactive)
same,composite z-score,[15],-1.1
same,z-score,[16],0.333 (inactive)
same,composite z-score,[17],-0.198
same,composite z-score,[18],-0.254
same,composite z-score,[19],0.219
same,composite z-score,[20],-0.152
COc1ccc([Si](C)(C)[C@H]2[C@H](CCO)O[C@@]3(C(=O)N(Cc4cccc(N5CCCCC5=O)c4)c4ccccc43)[C@@H]2C)cc1,composite z-score,[1],-0.337
same,composite z-score,[2],0.154
same,composite z-score,[3],-0.081
same,composite z-score,[4],0.375
same,composite z-score,[5],0.87
same,composite z-score,[6],0.652
same,composite z-score,[7],1.2
same,z-score,[8],-2.32 (inactive)
same,composite z-score,[9],0.327
same,composite z-score,[10],0.176
same,composite z-score,[11],1.54
same,z-score,[12],2.01 (inactive)
same,z-score,[13],-1.99 (inactive)
same,z-score,[14],2.68 (inactive)
same,composite z-score,[15],1.56
same,z-score,[16],0.525 (inactive)
same,composite z-score,[17],-0.0732
same,composite z-score,[18],0.296
same,composite z-score,[19],0.896
same,composite z-score,[20],0.214
C[C@H]1C2=C3C(CC[C@H]4C(OCc5ccc(F)cc5C(F)(F)F)OC[C@](C)([C@@H]34)N(C(=O)OC(C)(C)C)C2)C(CO)C1CO (stereo not given in full),composite z-score,[1],0.0721
same,composite z-score,[2],-0.249
same,composite z-score,[3],0.0506
same,composite z-score,[4],-0.0807
same,composite z-score,[5],1.57
same,composite z-score,[6],1.76
same,composite z-score,[7],0.572
same,z-score,[8],0.133 (inactive)
same,composite z-score,[9],1.72
same,composite z-score,[10],0.2
same,composite z-score,[11],0.889
same,z-score,[12],0.24 (inactive)
same,z-score,[13],-3.71 (inactive)
same,z-score,[14],0.0345 (inactive)
same,composite z-score,[15],3.04
same,z-score,[16],-1.5 (inactive)
same,composite z-score,[17],0.606
same,composite z-score,[18],-0.904
same,composite z-score,[19],1.05
same,composite z-score,[20],0.0149
CCOC(=O)C[C@H]1[C@H](OC(=O)c2ccc(-c3ccccc3)cc2)[C@@H](NC(=O)c2ccc3ccccc3n2)c2cc(OCCCO)ccc2N1C(=O)c1ccccc1,composite z-score,[1],-0.497
same,composite z-score,[2],0.482
same,composite z-score,[3],-0.0996
same,composite z-score,[4],0.618
same,composite z-score,[5],1.01
same,composite z-score,[6],0.464
same,composite z-score,[7],0.857
same,z-score,[8],-0.561 (inactive)
same,composite z-score,[9],0.579
same,composite z-score,[10],0.113
same,composite z-score,[11],1.52
same,z-score,[12],0.617 (inactive)
same,z-score,[13],0.33 (inactive)
same,z-score,[14],0.976 (inactive)
same,composite z-score,[15],2.11
same,z-score,[16],-0.81 (inactive)
same,composite z-score,[17],-0.171
same,composite z-score,[18],0.671
same,composite z-score,[19],1.05
same,composite z-score,[20],0.0026
COCC(=C=CC[C@H](O)c1ccc(OCCO)cc1)C[C@H](O)COCc1ccccc1,composite z-score,[1],-0.41
same,composite z-score,[2],0.0477
same,composite z-score,[3],-0.0762
same,composite z-score,[4],0.477
same,composite z-score,[5],0.189
same,composite z-score,[6],0.586
same,composite z-score,[7],1.03
same,z-score,[8],0.723 (inactive)
same,composite z-score,[9],0.163
same,composite z-score,[10],0.0505
same,composite z-score,[11],1.51
same,z-score,[12],-1.49 (inactive)
same,z-score,[13],-1.44 (inactive)
same,z-score,[14],-0.885 (inactive)
same,composite z-score,[15],1.64
same,z-score,[16],0.825 (inactive)
same,composite z-score,[17],-0.298
same,composite z-score,[18],1.4
same,composite z-score,[19],0.573
same,composite z-score,[20],-0.02
C=C1C2CC3C(=C4C(CO[C@@H]4[C@H]4CCCN4S(=O)(=O)c4ccccc4[N+](=O)[O-])C4C(=O)N(C)C(=O)C34)CC2C(=O)N1C (stereo not given in full),composite z-score,[1],-0.431
same,composite z-score,[2],0.315
same,composite z-score,[3],-0.125
same,composite z-score,[4],0.36
same,composite z-score,[5],0.574
same,composite z-score,[6],1.12
same,composite z-score,[7],0.0641
same,z-score,[8],0.581 (inactive)
same,composite z-score,[9],0.174
same,composite z-score,[10],0.0024
same,composite z-score,[11],0.627
same,z-score,[12],-0.0815 (inactive)
same,z-score,[13],-4.92 (inactive)
same,z-score,[14],-0.824 (inactive)
same,composite z-score,[15],0.303
same,z-score,[16],-0.509 (inactive)
same,composite z-score,[17],-0.139
same,composite z-score,[18],0.082
same,composite z-score,[19],0.22
same,composite z-score,[20],0.106
CN1C(=O)C2C=CC(C(O)Cc3ccccc3)N(N(c3ccccc3)c3ccccc3)C2C1=O (stereo not given),composite z-score,[1],0.135
same,composite z-score,[2],0.147
same,composite z-score,[3],0.0295
same,composite z-score,[4],0.837
same,composite z-score,[5],0.602
same,composite z-score,[6],0.503
same,composite z-score,[7],1.11
same,z-score,[8],0.357 (inactive)
same,composite z-score,[9],0.654
same,composite z-score,[10],0.107
same,composite z-score,[11],0.795
same,z-score,[12],-0.179 (inactive)
same,z-score,[13],0.759 (inactive)
same,z-score,[14],1.11 (inactive)
same,composite z-score,[15],2.22
same,z-score,[16],-1.39 (inactive)
same,composite z-score,[17],0.107
same,composite z-score,[18],0.218
same,composite z-score,[19],0.839
same,composite z-score,[20],-0.137
